{"source": "PubChem BioAssay AID1020", "about": "(Sanford-Burnham Center for Chemical Genomics, 2008)", "note": "Screen size: about 200,000 compounds; about 240 (0.12%) were called active. The full list was thinned out, with actives kept by preference. Values without a mark were called inactive. Rule as the data show it: active = inhibition above about 50%; inactive = the rest."}
{"test_system": "glucose-6-phosphate dehydrogenase [Leuconostoc mesenteroides]", "assay": "bacterial G6PDH enzyme inhibition, coupled readout – biochemical, Leuconostoc mesenteroides enzyme, counter-screen for G6PDH-coupled screening assays (AID 1020)", "conditions": "Purified L. mesenteroides G6PDH, diaphorase/resazurin coupled fluorescence, 45 min; at 5 µM; hits give high values"}
{"smiles": "CC(Cc1cccs1)NC(=O)c1cccc(Cl)c1", "note": "(stereo unspecified)", "inhibition": "7%"}
{"smiles": "CCC(C)NCCOCCOc1ccc(Br)cc1C", "note": "(stereo unspecified)", "inhibition": "6.6%"}
{"smiles": "COC(=O)c1ccc(NC(=O)c2cc(Cl)ccc2OC)cc1", "inhibition": "0.4%"}
{"smiles": "Clc1ccc2nc(CSc3ccccc3)cn2c1", "inhibition": "5%"}
{"smiles": "COc1ccc(N2CCN(C(=O)c3ccc4c(Cl)c5c(nc4c3)CCCC5)CC2)cc1", "inhibition": "17.9%"}
{"smiles": "Cc1cc(C)c(NC(=O)C[N+](C)(C)CC(O)COc2cccc3ccccc23)c(C)c1", "note": "(stereo unspecified)", "inhibition": "-0.6%"}
{"smiles": "CC(C)N(Cc1ccccc1)C(=S)Nc1ccc(OC(F)F)cc1", "inhibition": "0.3%"}
{"smiles": "CCOC(=O)Cc1cc(=O)[nH]c(=O)[nH]1", "inhibition": "4.9%"}
{"smiles": "CC(C)CC[n+]1ccn(C2=C([O-])c3ccccc3C(=O)/C2=N\\S(=O)(=O)c2ccccc2)c1", "inhibition": "52.9% (active)"}
{"smiles": "O=c1[nH]c2ccccc2n2c(-c3ccccc3)nnc12", "inhibition": "50% (active)"}
{"smiles": "CCOC(=O)C1=C(c2ccc(OC)cc2)C(=O)c2ccccc2C1=O", "inhibition": "31.9%"}
{"smiles": "O=[N+]([O-])c1ccc(NCCCO)c(C(F)(F)F)c1", "inhibition": "1.5%"}
{"smiles": "O=C(NC(=S)NC1CCSC1=O)c1ccccc1F", "note": "(stereo unspecified)", "inhibition": "13.8%"}
{"smiles": "Cc1ccc(Nc2nnc(SCC(=O)c3cc4ccccc4o3)s2)cc1C", "inhibition": "-1.5%"}
{"smiles": "O=C(NCCN1CCOCC1)c1cc(Sc2cccc(Cl)c2)nc2ccccc12", "inhibition": "-13.7%"}
{"smiles": "Cc1nnnn1/C(=C\\c1ccccc1)C(=O)OCC(=O)N1CC2(C)CC1CC(C)(C)C2", "note": "(stereo unspecified)", "inhibition": "-6.6%"}
{"smiles": "COc1ccc(/C=C2/C(=O)OCc3cc(OC)c(OC)cc32)c(OC)c1", "inhibition": "-2.8%"}
{"smiles": "CCOC(=O)CNC(=O)/C=C/c1c(Cl)cccc1Cl", "inhibition": "1.5%"}
{"smiles": "CC[N+]1(CC)CC2=Cc3ccccc3CC2C1", "note": "(stereo unspecified)", "inhibition": "0.9%"}
{"smiles": "Cc1ccc(C(=O)c2ccc(N3CCN(C)CC3)c([N+](=O)[O-])c2)cc1", "inhibition": "9.1%"}
{"smiles": "CC(=O)N1c2ccccc2N(Cc2ccc([N+](=O)[O-])cc2)C(=O)C1(C)C", "inhibition": "4.5%"}
{"smiles": "O=C1Nc2ccc([N+](=O)[O-])cc2C1=Nc1cccc(CO)c1", "inhibition": "46.7%"}
{"smiles": "O=C1c2cccc3c([N+](=O)[O-])ccc(c23)C(=O)N1CC1CCCO1", "note": "(stereo unspecified)", "inhibition": "0.7%"}
{"smiles": "COc1cc(NC(=S)NNC(=O)CC(C)C)c(OC)cc1Cl", "inhibition": "-0.9%"}
{"smiles": "CC1(C)CC(=O)C2=C(C1)Nc1cc(C(=O)c3ccccc3)ccc1NC2c1ccccn1", "note": "(stereo unspecified)", "inhibition": "8.9%"}
{"smiles": "CCN(CCCNC(=O)CSc1cc(=O)n(C)c2cc(Cl)ccc12)Cc1ccccc1", "inhibition": "-6.2%"}
